Experimental data taken from ChEMBL document CHEMBL1961873, “Compounds: GSK PKIS; Assays: Nanosyn kinase panel” (2012).

What follows are compounds tested against BDNF/NT-3 growth factors receptor (Homo sapiens) (UniProt Q16620). Conditions: at 0.1 µM.
Sequence of BDNF/NT-3 growth factors receptor (Homo sapiens) (Q16620 32-822 limits assumed): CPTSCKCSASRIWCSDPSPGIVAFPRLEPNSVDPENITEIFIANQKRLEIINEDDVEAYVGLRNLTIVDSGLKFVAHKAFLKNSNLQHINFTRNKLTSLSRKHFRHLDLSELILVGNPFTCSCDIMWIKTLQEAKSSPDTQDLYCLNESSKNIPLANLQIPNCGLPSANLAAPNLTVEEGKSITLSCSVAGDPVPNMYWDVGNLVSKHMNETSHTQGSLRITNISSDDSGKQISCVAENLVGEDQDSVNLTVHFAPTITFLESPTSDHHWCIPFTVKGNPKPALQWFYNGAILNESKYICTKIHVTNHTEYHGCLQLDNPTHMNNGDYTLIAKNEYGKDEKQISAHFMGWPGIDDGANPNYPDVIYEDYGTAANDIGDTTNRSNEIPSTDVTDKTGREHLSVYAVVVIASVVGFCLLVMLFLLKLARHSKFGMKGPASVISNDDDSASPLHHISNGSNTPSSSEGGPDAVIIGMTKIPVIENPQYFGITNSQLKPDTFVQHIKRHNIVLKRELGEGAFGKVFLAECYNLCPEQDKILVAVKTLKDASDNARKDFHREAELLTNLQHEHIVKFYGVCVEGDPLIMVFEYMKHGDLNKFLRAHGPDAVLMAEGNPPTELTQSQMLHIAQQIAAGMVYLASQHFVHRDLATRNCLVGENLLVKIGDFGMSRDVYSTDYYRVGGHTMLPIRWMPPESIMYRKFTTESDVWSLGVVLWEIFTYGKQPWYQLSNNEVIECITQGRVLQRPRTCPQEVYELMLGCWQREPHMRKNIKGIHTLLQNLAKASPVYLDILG

| Compound | inhibition |
| --- | --- |
| O=C1Nc2ccc(I)cc2C1=Cc1cc(Br)c(O)c(Br)c1 | 2.53% |
| CCS(=O)(=O)c1ccc(OC)c(Nc2ncc(-c3cccc(-c4ccccc4F)c3)o2)c1 | 7.74% |
| COc1ccc(-c2ccc3c(NC(=O)C4CC4)n[nH]c3n2)cc1 | 1.11% |
| CCc1ccc(Oc2nccc(-c3c(-c4ccc(F)cc4)ncn3C3CCNCC3)n2)cc1 | 1.6% |
| NCc1ccc(-n2c(-c3nonc3N)nc3cnccc32)cc1 | 3.11% |
| CN1CCN(CCCNc2nc3ccc(Oc4ccc(NC(=O)Nc5cc(C(F)(F)F)ccc5F)cc4)cc3[nH]2)CC1 | 1.65% |
| NS(=O)(=O)c1ccc(Nc2cc(-c3ccc(O)c(F)c3)n[nH]2)cc1 | 6.06% |
| NS(=O)(=O)c1ccc(N/N=C2\C(=O)Nc3ccc(-c4cnco4)cc32)cc1 | 9.38% |
| CCc1cccc(CC)c1/C=C/c1cncc(C(=O)NC)c1 | 1.04% |
| FC(F)(F)c1cccc(Nc2nccc(-c3cnn4nc(-c5ccccc5)ccc34)n2)c1 | 0.37% |
| COc1ccc2cc(-c3c(-c4ccncc4)nc(-c4ccc([S+](C)[O-])cc4C)n3C)ccc2c1 (stereo not drawn) | -0.26% |
| CCS(=O)(=O)c1ccc(OC)c(Nc2ncc(-c3ccccc3Cl)o2)c1 | 1.97% |
| C[C@@H](Oc1cc(-n2cnc3ccc(OCC4CCN(C)CC4)cc32)sc1C(N)=O)c1ccccc1Cl | 3.02% |
| C[C@@H](Oc1cc(-n2cnc3ccc(OC4CCN(C)CC4)cc32)sc1C(N)=O)c1ccccc1Cl | 3.68% |
| CCN(CC)Cc1ccc(Nc2nccc(-c3cnn4ncccc34)n2)cc1 | 4.49% |
| Fc1ccc(-c2ncn(CCCN3CCOCC3)c2-c2ccncc2)cc1 | -0.51% |
| Fc1ccc(-c2nc3n(c2-c2ccncc2)CCS3)cc1 | 2.62% |

| Compound | inhibition |
| --- | --- |
| Fc1ccc(-c2ncn(C3CCNCC3)c2-c2ccnc(Oc3ccc4c(c3)OCO4)n2)cc1 | 5.44% |
| Fc1ccc(-c2c(-c3ccncc3)nc3n2CCS3)cc1 | 1.79% |
| O=C(Nc1n[nH]c2nc(-c3ccc(O)cc3)c(Br)cc12)C1CC1 | 5.55% |
| CN(C)CCOc1ccc(-c2cc(-c3ccc4c(c3)CCC4=NO)c(-c3ccncc3)o2)cc1 | -0.06% |
| COc1ccc(C2=C(N3CCc4ccccc43)C(=O)NC2=O)cc1 | 3.2% |
| CN(c1ccc(NC(=O)Nc2c(Cl)cccc2Cl)cc1)c1ccnc(Nc2cccc(CS(C)(=O)=O)c2)n1 | 30.1% |
| Cc1ccc(C(=O)NC2CCC2)cc1-c1ccc(C(=O)NCC2CC2)cc1 | 1.02% |
| COc1cccc(-n2cnc3c(N/N=C/c4ccncc4)ncnc32)c1 | 0.22% |
| Cc1ccc(C(=O)NC(C)C)cc1-c1ccc(C(=O)NCC2CC2)cc1 | -1.41% |
| NC(=O)Cc1ccccc1Oc1nccc(-c2c(-c3ccc(F)cc3)ncn2C2CCNCC2)n1 | 0.02% |
| O=C1Nc2ccccc2/C1=C/Nc1ccc(-n2cncn2)cc1 | 11.7% |
| c1ccc(Oc2ccc(Nc3ncc(-c4ccccc4)o3)cc2)cc1 | 0.87% |
| COc1cc2ncn(-c3cc(OCc4ccccc4C(F)(F)F)c(C(C)=O)s3)c2cc1OC | 1.74% |
| COc1ccc2ncn(-c3cc(O[C@H](C)c4ccccc4Cl)c(C(N)=O)s3)c2c1 | 3.84% |
| CCc1nccc2c1nc(-c1nonc1N)n2CC | 3.6% |
| CN(C)c1ccc2c(c1)/C(=C/Nc1ccc(S(N)(=O)=O)cc1)C(=O)N2 | 15.4% |
| COc1cc2ncn(-c3cc(OCc4cccs4)c(C(N)=O)s3)c2cc1OC | 3.23% |

What follows are compounds tested against BDNF/NT-3 growth factors receptor (Homo sapiens) (UniProt Q16620). Conditions: at 1 µM.

| Compound | inhibition |
| --- | --- |
| O=C1Nc2ccc(I)cc2C1=Cc1cc(Br)c(O)c(Br)c1 | 5.74% |
| CCS(=O)(=O)c1ccc(OC)c(Nc2ncc(-c3cccc(-c4ccccc4F)c3)o2)c1 | 39.2% |
| COc1ccc(-c2ccc3c(NC(=O)C4CC4)n[nH]c3n2)cc1 | 5.12% |
| CCc1ccc(Oc2nccc(-c3c(-c4ccc(F)cc4)ncn3C3CCNCC3)n2)cc1 | 2.36% |
| NCc1ccc(-n2c(-c3nonc3N)nc3cnccc32)cc1 | 1.99% |
| CN1CCN(CCCNc2nc3ccc(Oc4ccc(NC(=O)Nc5cc(C(F)(F)F)ccc5F)cc4)cc3[nH]2)CC1 | 10.6% |
| NS(=O)(=O)c1ccc(Nc2cc(-c3ccc(O)c(F)c3)n[nH]2)cc1 | 36.7% |
| NS(=O)(=O)c1ccc(N/N=C2\C(=O)Nc3ccc(-c4cnco4)cc32)cc1 | 46.4% |
| CCc1cccc(CC)c1/C=C/c1cncc(C(=O)NC)c1 | 3.79% |
| FC(F)(F)c1cccc(Nc2nccc(-c3cnn4nc(-c5ccccc5)ccc34)n2)c1 | 3.54% |
| COc1ccc2cc(-c3c(-c4ccncc4)nc(-c4ccc([S+](C)[O-])cc4C)n3C)ccc2c1 (stereo not drawn) | -0.8% |
| CCS(=O)(=O)c1ccc(OC)c(Nc2ncc(-c3ccccc3Cl)o2)c1 | 8.35% |
| C[C@@H](Oc1cc(-n2cnc3ccc(OCC4CCN(C)CC4)cc32)sc1C(N)=O)c1ccccc1Cl | 10.1% |
| C[C@@H](Oc1cc(-n2cnc3ccc(OC4CCN(C)CC4)cc32)sc1C(N)=O)c1ccccc1Cl | 7.84% |
| CCN(CC)Cc1ccc(Nc2nccc(-c3cnn4ncccc34)n2)cc1 | 7.47% |
| Fc1ccc(-c2ncn(CCCN3CCOCC3)c2-c2ccncc2)cc1 | -1.43% |
| Fc1ccc(-c2nc3n(c2-c2ccncc2)CCS3)cc1 | 0.16% |

| Compound | inhibition |
| --- | --- |
| Fc1ccc(-c2ncn(C3CCNCC3)c2-c2ccnc(Oc3ccc4c(c3)OCO4)n2)cc1 | 5.76% |
| Fc1ccc(-c2c(-c3ccncc3)nc3n2CCS3)cc1 | -0.01% |
| O=C(Nc1n[nH]c2nc(-c3ccc(O)cc3)c(Br)cc12)C1CC1 | 14.5% |
| CN(C)CCOc1ccc(-c2cc(-c3ccc4c(c3)CCC4=NO)c(-c3ccncc3)o2)cc1 | 1.62% |
| COc1ccc(C2=C(N3CCc4ccccc43)C(=O)NC2=O)cc1 | 2.97% |
| CN(c1ccc(NC(=O)Nc2c(Cl)cccc2Cl)cc1)c1ccnc(Nc2cccc(CS(C)(=O)=O)c2)n1 | 55.4% |
| Cc1ccc(C(=O)NC2CCC2)cc1-c1ccc(C(=O)NCC2CC2)cc1 | 1.56% |
| COc1cccc(-n2cnc3c(N/N=C/c4ccncc4)ncnc32)c1 | 6.69% |
| Cc1ccc(C(=O)NC(C)C)cc1-c1ccc(C(=O)NCC2CC2)cc1 | 0.73% |
| NC(=O)Cc1ccccc1Oc1nccc(-c2c(-c3ccc(F)cc3)ncn2C2CCNCC2)n1 | 0.58% |
| O=C1Nc2ccccc2/C1=C/Nc1ccc(-n2cncn2)cc1 | 56.5% |
| c1ccc(Oc2ccc(Nc3ncc(-c4ccccc4)o3)cc2)cc1 | 2.96% |
| COc1cc2ncn(-c3cc(OCc4ccccc4C(F)(F)F)c(C(C)=O)s3)c2cc1OC | 2.56% |
| COc1ccc2ncn(-c3cc(O[C@H](C)c4ccccc4Cl)c(C(N)=O)s3)c2c1 | 9.91% |
| CCc1nccc2c1nc(-c1nonc1N)n2CC | -1.57% |
| CN(C)c1ccc2c(c1)/C(=C/Nc1ccc(S(N)(=O)=O)cc1)C(=O)N2 | 65.2% |
| COc1cc2ncn(-c3cc(OCc4cccs4)c(C(N)=O)s3)c2cc1OC | 16.9% |
